From PubChem BioAssay (NCATS)
Records with an inconclusive call do not appear. Values without a mark were called inactive. The source made the active and inactive calls. Unless noted, the call rests on the fitted dose curve; in most records, active means well fitted curve in either direction with a large enough effect (not every such curve was filed as active); inconclusive means small, poorly fitted or top-dose-only effect, or another doubt; inactive means flat fitted curve, though single readings scatter.

Biological target: Cytochrome P450 1A2 (Homo sapiens) (UniProt P05177)
Sequence (P05177 whole entry, looked up): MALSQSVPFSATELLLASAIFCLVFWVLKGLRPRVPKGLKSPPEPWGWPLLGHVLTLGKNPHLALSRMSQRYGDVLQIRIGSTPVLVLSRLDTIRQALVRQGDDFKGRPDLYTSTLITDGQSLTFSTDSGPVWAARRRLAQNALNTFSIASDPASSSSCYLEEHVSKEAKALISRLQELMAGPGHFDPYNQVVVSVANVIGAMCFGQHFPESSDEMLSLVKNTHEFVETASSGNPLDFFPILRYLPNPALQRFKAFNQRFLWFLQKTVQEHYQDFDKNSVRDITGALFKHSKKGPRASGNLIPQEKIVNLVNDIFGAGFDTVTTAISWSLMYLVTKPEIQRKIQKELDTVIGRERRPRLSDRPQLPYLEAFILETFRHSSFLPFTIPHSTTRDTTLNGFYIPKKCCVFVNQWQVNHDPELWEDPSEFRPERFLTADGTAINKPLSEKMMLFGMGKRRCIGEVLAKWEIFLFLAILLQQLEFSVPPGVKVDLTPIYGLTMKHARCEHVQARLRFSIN
Assay: p450-cyp1a2 (AID 410; calls by dose curve; further: potency means the concentration at half of the fitted maximal effect)
Conditions: recombinant CYP1A2, luciferin-ME demethylation, luminescence; series mostly up to 57 µM
How it was run: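 20nM CYP1A2 with 100uM Luciferin-ME (at Km) in 100mM KPO4; compound preincubated 10 min, NADPH regeneration added, 60 min at room temperature. Luciferin quantified by luminescence after detection reagent; normalized to 57 uM furafylline.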

Row | SMILES | Potency
1 | COc1ccc(CNc2nc(-c3cccc(C#N)c3)nc3ccccc23)c(OC)c1 | 2510 nM (active)
2 | CCNc1ncc2nc(CCc3ccccc3)c(=O)n(Cc3ccc(F)cc3)c2n1 | 3160 nM (active)
3 | CS(=O)(=O)Nc1cccc(-c2ccc3ncnc(N4CCOCC4)c3c2)c1 | 12600 nM (active)
4 | COc1ccccc1CNc1ccnc(-c2c(C)noc2C)n1 | 398 nM (active)
5 | CNc1nc(-c2cccc(C#N)c2)nc2ccccc12 | 79.4 nM (active)
6 | COc1cccc(-c2nc(NCCNC(C)=O)c3ccccc3n2)c1 | 2510 nM (active)
7 | COc1ccccc1CNc1ccnc(-c2ccccc2OC)n1 | 3980 nM (active)
8 | COc1ccccc1CNc1ncnc2ccc(-c3ccc4c(c3)OCO4)cc12 | 794 nM (active)
9 | COc1cccc(-c2nccc(NCc3ccccc3OC)n2)c1 | 1260 nM (active)
10 | COc1ccccc1-c1cc(NCc2cnc(C)cn2)ncn1 | 12600 nM (active)
11 | CN(Cc1ccco1)c1cc(-c2cccc(C#N)c2)ncn1 | 794 nM (active)

Test system: not listed separately
Assay: NFAT Signaling Pathway (AID 444);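 further: carbachol stimulus at about its EC50 of 1 µM final; on the % scale 0 is the no-effect control and ±100 the full control effect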
Conditions: Jurkat NFAT-bla M1, carbachol, beta-lactamase ratio, 5 h; at 7.69 µM (top of the series) unless noted
How it was run: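 Read-out: CCF4 FRET ratio (460 nm/530 nm) after 1 h RT dye loading, used for %activity and AC50 from titration series. Cells: Jurkat NFAT-β-lactamase/M1 line, treated with compound plus 1 uM carbachol for 5 h, 37 °C.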

Row | SMILES | activity change, negative = inhibition
12 | Cc1cnc(CNc2cc(-c3cccnc3)ncn2)cn1 | -1.2%
13 | CS(=O)(=O)Nc1cccc(-c2cc(Nc3ccccc3)ncn2)c1 | 10.9%
14 | COc1ccccc1CNc1cc(-c2ccccc2Cl)ncn1 | 0.444%
15 | Cc1noc(C)c1-c1cncnc1-n1ccnc1 | -5.32%
16 | O=c1c(-c2cccc(Cl)c2)nc2cncnc2n1-c1ccccc1 | 9.76%
17 | COc1ccc2[nH]cc(CCNc3ccnc(-c4c(C)noc4C)n3)c2c1 | 9.64%
18 | COc1cccc(Cn2c(=O)c(-c3cccs3)nc3cnc(OC)nc32)c1 | 25.8%
19 | CN(Cc1ccco1)c1nc(-c2ccoc2)nc2ccccc12 | -18.3%
20 | COc1ccccc1CNc1cc(-c2ccccc2C(F)(F)F)ncn1 | -8.05%
21 | Cc1ccccc1-c1ccc2ncnc(NCc3cccnc3)c2c1 | 2.06%
22 | Cc1cnc(CNc2ncncc2-c2ccc(N(C)C)cc2)cn1 | -0.821%
23 | Cc1cnc(CNc2cc(-c3ccccc3Cl)ncn2)cn1 | 3.5%
24 | CCNc1ncc2nc(CCc3ccccc3)c(=O)n(C[C@H]3CCCO3)c2n1 | -3.48%
25 | COc1cccc(Cn2c(=O)c(-c3cccc(C#N)c3)nc3cnc(N4CCOCC4)nc32)c1 | 0.194%
26 | CN(C)C(=O)c1ccc(-c2cc(N(C)Cc3ccco3)ncn2)cc1 | -13.4%
27 | CN(C)C(=O)c1ccc(-c2cncnc2Nc2ccc(F)cc2)cc1 | 5.12%
28 | CCNc1ncc2nc(CCc3ccccc3)c(=O)n(Cc3ccc(F)cc3)c2n1 | 20.5%
29 | COc1cccc(Cn2c(=O)c(CCc3ccccc3)nc3cnc(N4CCOCC4)nc32)c1 | -19.1%
30 | COc1ccccc1CNc1ccnc(-c2c(C)noc2C)n1 | -13.8%
31 | CNc1nc(-c2cccc(C#N)c2)nc2ccccc12 | 2.31%
32 | COc1cccc(-c2nc(NCCNC(C)=O)c3ccccc3n2)c1 | 8.46%
33 | COc1ccccc1CNc1ccnc(-c2ccccc2OC)n1 | -0.0586%
34 | COc1ccccc1CNc1ncnc2ccc(-c3ccc4c(c3)OCO4)cc12 | -26.5%
35 | COc1cccc(-c2nccc(NCc3ccccc3OC)n2)c1 | 11.8%
36 | Cc1noc(C)c1-c1nc(NC2CC2)c2ccccc2n1 | -6.72%
37 | COc1ccccc1-c1cc(NCc2cnc(C)cn2)ncn1 | 2.34%
38 | COc1cccc(Nc2ncc3nc(-c4ccc(Cl)cc4)c(=O)n(C[C@H]4CCCO4)c3n2)c1 | 2.35%
39 | CN(Cc1ccco1)c1cc(-c2cccc(C#N)c2)ncn1 | 11.4%

Test system: not listed separately
Assay: Stat Signaling Pathway (AID 446);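 further: ME-180 cervical cancer cells given 40 pM IL-6 alongside compound; SIE-controlled beta-lactamase reporter measured as 460/530 nm FRET emission ratio; on the % scale 0 is the no-effect control and ±100 the full control effect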
Conditions: ME-180 (cervical carcinoma) SIE beta-lactamase reporter, IL-6 stimulated, 5 h; at 7.69 µM (top of the series) unless noted
How it was run: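 IL-6/STAT signaling read in ME-180 cells via an SIE beta-lactamase reporter. Stimulus was 40 pM IL-6 (its AC50) for 5 hrs, so both activation and inhibition register.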

Row | SMILES | activity, negative = inhibition
40 | Cc1cnc(CNc2cc(-c3cccnc3)ncn2)cn1 | -0.57%
41 | CS(=O)(=O)Nc1cccc(-c2cc(Nc3ccccc3)ncn2)c1 | 3.87%
42 | CCNc1ncc2nc(-c3ccc(OC)cc3)c(=O)n(CCc3ccccc3)c2n1 | 122% [activator] (active)
43 | COc1ccccc1CNc1cc(-c2ccccc2Cl)ncn1 | -1.65%
44 | Cc1noc(C)c1-c1cncnc1-n1ccnc1 | 12.7%
45 | O=c1c(-c2cccc(Cl)c2)nc2cncnc2n1-c1ccccc1 | 0.546%
46 | CN(Cc1ccco1)c1ncncc1-c1ccccc1C(F)(F)F | -2.15%
47 | COc1ccc2[nH]cc(CCNc3ccnc(-c4c(C)noc4C)n3)c2c1 | -5.35%
48 | CN(Cc1ccco1)c1nc(-c2ccoc2)nc2ccccc12 | -4.21%
49 | COc1cccc(Cn2c(=O)c(-c3cccs3)nc3cnc(N4CCNCC4)nc32)c1 | 114% [activator] (active)
50 | N#CCCn1c(=O)c(-c2cc(F)cc(F)c2)nc2cnc(Nc3ccccc3)nc21 | -15.8%
51 | COc1cccc(Nc2ncc3nc(CCc4ccccc4)c(=O)n(Cc4cccs4)c3n2)c1 | -28.9%
52 | Cc1ccccc1-c1ccc2ncnc(NCc3cccnc3)c2c1 | -11%
53 | Cc1cnc(CNc2ncncc2-c2ccc(N(C)C)cc2)cn1 | 13.6%
54 | Cc1cnc(CNc2cc(-c3ccccc3Cl)ncn2)cn1 | 2.17%
55 | CCNc1ncc2nc(CCc3ccccc3)c(=O)n(C[C@H]3CCCO3)c2n1 | -9.11%
56 | COc1cccc(Cn2c(=O)c(-c3cccc(C#N)c3)nc3cnc(N4CCOCC4)nc32)c1 | 18.9%

Row | SMILES | activity, negative = inhibition
57 | CN(C)C(=O)c1ccc(-c2cc(N(C)Cc3ccco3)ncn2)cc1 | 16.7%
58 | COc1ccc(CNc2nc(-c3cccc(C#N)c3)nc3ccccc23)c(OC)c1 | -10.1%
59 | CN(C)C(=O)c1ccc(-c2cncnc2Nc2ccc(F)cc2)cc1 | 9.71%
60 | CCNc1ncc2nc(CCc3ccccc3)c(=O)n(Cc3ccc(F)cc3)c2n1 | 26.2%
61 | CS(=O)(=O)Nc1cccc(-c2ccc3ncnc(N4CCOCC4)c3c2)c1 | -11.8%
62 | COc1cccc(Cn2c(=O)c(CCc3ccccc3)nc3cnc(N4CCOCC4)nc32)c1 | -8.53%
63 | COc1ccccc1CNc1ccnc(-c2c(C)noc2C)n1 | -17.2%
64 | CNc1nc(-c2cccc(C#N)c2)nc2ccccc12 | 6.92%
65 | COc1cccc(-c2nc(NCCNC(C)=O)c3ccccc3n2)c1 | 3.51%
66 | COc1ccccc1CNc1ccnc(-c2ccccc2OC)n1 | 9.83%
67 | COc1ccccc1CNc1ncnc2ccc(-c3ccc4c(c3)OCO4)cc12 | -7.21%
68 | COc1cccc(-c2nccc(NCc3ccccc3OC)n2)c1 | -8.4%
69 | Cc1noc(C)c1-c1nc(NC2CC2)c2ccccc2n1 | 7.05%
70 | COc1ccccc1-c1cc(NCc2cnc(C)cn2)ncn1 | 2.04%
71 | COc1cccc(Nc2ncc3nc(-c4ccc(Cl)cc4)c(=O)n(C[C@H]4CCCO4)c3n2)c1 | 4.74%
72 | CN(Cc1ccco1)c1cc(-c2cccc(C#N)c2)ncn1 | 8.43%
